Where “and” joins values, the source holds several entries; their conditions need not be identical. Equal values may be shown once. The panel holds about 83,000 compounds, 20% with a hit somewhere; the sample as a whole holds those more often.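 Each cell line was grown in a 96-well plate and treated with one concentration of compound for 48 hours. Values below 10 were considered active.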 Calls of active or inactive are those of the source.

In this experiment the test system is HL-60(TB) leukemia. As to the kind of experiment: NCI-60 one-dose screen, 48 h (100 = growth as untreated, 0 = no growth, -100 = all killed). The note with it: 10 µM unless noted.
For `C=C1C(=O)O[C@H]2[C@H]1CC/C(COC(=O)CCSCCC(=O)OC/C1=C/CC[C@@]3(C)O[C@H]3[C@H]3OC(=O)C(=C)[C@@H]3CC1)=C\CC[C@@]1(C)O[C@@H]21`, the growth is -58.2% (active).
Under `COc1ccc2cc(C(=O)c3coc4ccc(O)cc34)ccc2c1` stands 73.2% (inactive).
Turning to `Cc1cc(O)c(C(C)C)cc1S(=O)(=O)O` (tested in a mixture with another compound), the growth is 84.2% (inactive) and -0.846% (active) and 104% (inactive).
For `Nc1c2c(nc3ccc(Br)cc13)CC(c1ccccc1)CC2=O` (stereo not drawn), the growth was 10.7% (inactive).
To `CN(C)CCNc1nc2ccccc2c2c(=O)c3cc(F)ccc3sc12` belongs 38.1% (inactive); to `Oc1cccc(-c2nc3sccn3c2-c2ccncn2)c1`, 99.2% (inactive).
For `O=C(Nc1ccc2cc3ccc(NC(=O)NC4CCCCC4)cc3nc2c1)NC1CCCCC1`, the growth is 99.3% (inactive).
To `CCOc1cccc(Nc2nc(N)nc3[nH]c4ccc(O)cc4c23)c1` belongs 53% (inactive).
`COc1ccc(-c2nc(NN)c3c(C)nn(-c4ccc(F)cc4)c3n2)cc1`: the growth was 0.613% (active).
`CC1(C)CC[C@]2(c3nnc(-c4ccncc4)o3)CC[C@H]3C(=CC[C@H]4[C@@]3(C)CC[C@H]3C(C)(C)C(=O)CC[C@]43C)[C@@H]2C1`: the growth was 3% (active).
With `CN(C)C(C(N)=O)c1ccc(Cl)cc1` (stereo not drawn), the growth was 89.6% (inactive).
On to `COC(c1ccc2c(c1)OCO2)C(C)Br` (stereo not drawn), for which the growth is 94.7% (inactive).
`N#Cc1ncc(-c2cc(F)c(F)c(F)c2)c(NC2CCCCCC2)n1`: the growth was 108% (inactive).

The values are drawn from PubChem BioAssay (NCI).
